The results in this text go back to PubChem BioAssay (EPA / NIEHS).

Records with an inconclusive call do not appear. Active and inactive are the calls of the source. How the source made its calls, unless noted: active means hit-call score of the fitted dose curve at least 0.9, where 1 is the maximum; inconclusive means response in the unintended direction; inactive means score below 0.9.

Assay [1] can be described thus: TOX21_p53_BLA_p2_viability: Viability Assessment in the Tox21 HCT-116 p53 Agonism Beta-lactamase Assay, Phase 2 (AID 2283591).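 Further: actives lower the ATP signal meaning cytotoxicity.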 In outline:
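HCT116 p53-bla cells, 4000/well, dosed after 5 h plating (217-fold dilution of DMSO stocks) and incubated 16 h at 37C. Viability taken as cellular ATP by CellTiter-Glo luminescence after 30 min RT; signal loss marks cytotoxicity.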

Assay [2] deals with Cellular tumor antigen p53 (Homo sapiens) (UniProt P04637). The experiment in a line: TOX21_p53_BLA_p2_ratio: Tox21 HCT-116 p53 Agonism Beta-lactamase Assay, Ratio, Phase 2 (AID 2283592). The procedure, abridged: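 Readout: blue/green (460/530 nm) FRET emission ratio after 2 h CCF4-AM loading at room temperature, excitation 405 nm. HCT116 p53 bla cells, 16 h compound exposure at 37C, 5% CO2; agonist direction fitted against DMSO baseline.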
Sequence of Cellular tumor antigen p53 (Homo sapiens) (P04637 whole entry, looked up): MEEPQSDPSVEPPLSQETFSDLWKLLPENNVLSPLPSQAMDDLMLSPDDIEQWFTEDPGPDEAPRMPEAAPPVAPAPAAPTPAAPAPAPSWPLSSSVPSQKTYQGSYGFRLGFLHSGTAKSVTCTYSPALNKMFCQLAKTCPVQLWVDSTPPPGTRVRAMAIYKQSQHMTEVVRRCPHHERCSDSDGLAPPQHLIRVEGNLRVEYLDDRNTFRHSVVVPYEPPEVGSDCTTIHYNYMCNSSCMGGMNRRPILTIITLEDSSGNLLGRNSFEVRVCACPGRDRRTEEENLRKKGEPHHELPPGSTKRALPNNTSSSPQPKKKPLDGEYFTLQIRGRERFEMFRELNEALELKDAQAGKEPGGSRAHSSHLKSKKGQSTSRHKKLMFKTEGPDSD

Assay [3] can be described thus: TOX21_p53_BLA_p3_viability: Viability Assessment in the Tox21 HCT-116 p53 Agonism Beta-lactamase Assay, Phase 3 (AID 2283593).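 Further: cells exposed to compound for 16 h before reading.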 In outline:
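HCT116 cells, 4000/well, dosed 5 h after plating by pin transfer (217-fold dilution from DMSO stock) and incubated 16 h at 37C, 5% CO2. Viability read as ATP luminescence with CellTiter-Glo after 30 min at room temperature.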

In assay [4] the target is Cellular tumor antigen p53 (Homo sapiens) (UniProt P04637). The experiment in a line: TOX21_p53_BLA_p3_ratio: Tox21 HCT-116 p53 Agonism Beta-lactamase Assay, Ratio, Phase 3 (AID 2283596). In outline: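 Cells were seeded at 4000/well, rested 5 h at 37C, then dosed with DMSO compound solutions (217-fold dilution) for 16 h. CCF4-AM substrate was loaded for 2 h at room temperature, and the 460/530 nm emission ratio was fitted for gain of signal versus DMSO.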

The target is the same in assay [5]. The experiment in a line: TOX21_p53_BLA_p4_ratio: Tox21 HCT-116 p53 Agonism Beta-lactamase Assay, Ratio, Phase 4 (AID 2283601). In outline:
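HCT-116 p53 beta-lactamase reporter cells (4000/well) preincubated 5 h, then compound (217-fold dilution of DMSO stock) for 16 h at 37C. CCF4-AM substrate added 2 h at room temperature; 460/530 nm emission ratio fitted upward versus DMSO.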

The nature of assay [6]: TOX21_p53_BLA_p4_viability: Viability Assessment in the Tox21 HCT-116 p53 Agonism Beta-lactamase Assay, Phase 4 (AID 2283597).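 Further: hits lower the luminescence signal meaning cytotoxicity.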 The procedure, abridged:
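ATP content by CellTiter-Glo luminescence, 30 min RT, read after the beta-lactamase ratio step. Cells: HCT116, 4000/well, compound added after 5 h, exposure 16 h at 37C. Signal loss = reduced viability.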

Assay [7] in a line: TOX21_p53_BLA_p5_viability: Viability Assessment in the Tox21 HCT-116 p53 Agonism Beta-lactamase Assay, Phase 5 (AID 2283600). The procedure, abridged:
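ATP luminescence (CellTiter-Glo, 30 min, RT) served as the viability read-out, with loss of signal indicating cytotoxicity. Compounds in DMSO were pinned at a 217-fold dilution onto 4000 cells/well and incubated 16 h, 37C.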

Assay [8] deals with Cellular tumor antigen p53 (Homo sapiens) (UniProt P04637). Kind of assay: TOX21_p53_BLA_p5_ratio: Tox21 HCT-116 p53 Agonism Beta-lactamase Assay, Ratio, Phase 5 (AID 2283599). The procedure, abridged: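 HCT-116 p53-bla cells (4000/well) plated 5 h, dosed with compound (217-fold DMSO dilution) for 16 h at 37 C; CCF4-AM substrate 2 h at room temperature. Activity is the 460/530 nm emission ratio (405 nm excitation), fitted in gain-of-signal direction versus DMSO.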

Assay [9] is described as follows: CCTE_Harrill_HTTr_Viability_MCF7: CCTE's 6-hour Cell Viability Assessment for the High-Throughput Transcriptomics (HTTr) Platform, in MCF-7 cells cultured in DMEM + 10% fetal bovine serum, Harrill Lab (AID 2284010; active means hit-call score of the fitted dose curve at least 0.9, where 1 is the maximum; inactive means score below 0.9). In outline: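 PI exclusion, high-content imaging; 8-pt dilution series, 6 h exposure; bidirectional fit vs DMSO (neg. ctrl/baseline); gain of signal = loss of membrane integrity.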

A short description of assay [10]: CCTE_Harrill_HTTr_Apoptosis_MCF7: CCTE's 6-hour Apoptosis Assessment for the High-Throughput Transcriptomics (HTTr) Platform, in MCF-7 cells cultured in DMEM + 10% fetal bovine serum, Harrill Lab (AID 2284011; active means hit-call score of the fitted dose curve at least 0.9, where 1 is the maximum; inactive means score below 0.9). In outline:
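Read-out: CellEvent Caspase 3/7 Green signal by high content imaging, gain-of-signal indicating apoptosis. MCF-7 cells, DMEM + 10% FBS, eight-point dilution series, 6 h exposure. Curves fitted bidirectionally relative to DMSO negative control.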

Assay [11] addresses Thyroid hormone receptor alpha (Rattus norvegicus) + Thyroid hormone receptor beta (Rattus norvegicus) (UniProt P18113+P63059). The experiment in a line: TOX21_TR_LUC_GH3_Antagonist_Followup: Tox21 GH3 Thyroid Hormone Receptor Antagonism Luciferase Follow-Up Assay (AID 2283942). The procedure, abridged: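 Luminescence read-out (ONE-Glo, 30 min at room temperature) in GH3 reporter cells challenged with 1.0 nM T3 final. Compounds ran at 92 uM to 5nM over 15 concentrations for 24 h; DMSO served as negative control and baseline.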

In assay [12] the target is THRA (gene 7067) (UniProt P10827). The experiment in a line: TOX21_TRA_COA_Antagonist_Followup_ratio: Tox21 Thyroid Hormone Receptor alpha Antagonism through Coactivator Recruitment Follow-Up Assay, Ratio (AID 2283953). In outline: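 We measured antagonism of T3-type coactivator recruitment using a TR-FRET ratio (emission 520 and 495 nm) between a Tb-labelled anti-GST antibody on TRα LBD (2.5 nM) and SRC-2 peptide (200 nM). Activity was scaled between DMSO and T3 wells.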
Sequence of THRA (gene 7067) (P10827 whole entry, looked up, the tested form may be a part): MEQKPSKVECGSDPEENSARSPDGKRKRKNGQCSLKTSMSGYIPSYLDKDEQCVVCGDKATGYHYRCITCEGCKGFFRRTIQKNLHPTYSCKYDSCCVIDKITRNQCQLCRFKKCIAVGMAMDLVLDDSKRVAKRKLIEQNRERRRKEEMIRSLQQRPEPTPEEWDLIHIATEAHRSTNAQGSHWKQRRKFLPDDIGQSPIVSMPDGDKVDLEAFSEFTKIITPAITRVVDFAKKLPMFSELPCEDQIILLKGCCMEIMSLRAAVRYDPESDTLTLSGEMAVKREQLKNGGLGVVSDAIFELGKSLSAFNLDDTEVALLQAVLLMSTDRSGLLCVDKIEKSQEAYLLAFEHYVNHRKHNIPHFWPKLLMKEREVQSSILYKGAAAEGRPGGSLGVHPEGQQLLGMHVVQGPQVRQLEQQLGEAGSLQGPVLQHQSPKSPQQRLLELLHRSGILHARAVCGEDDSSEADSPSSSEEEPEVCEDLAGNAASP

Assay [13] addresses THRB (gene 7068) (UniProt P10828). Kind of assay: TOX21_TRB_BLA_Antagonist_Followup_ratio: Tox21 Thyroid Hormone Receptor beta Antagonism Beta-lactamase (BLA) Follow-Up Assay, Ratio (AID 2283958). The procedure, abridged:
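Read-out: blue/green (460:530 nm) ratio of cleaved to uncleaved CCF4-AM after 2 h at room temperature, fitted against DMSO baseline. HEK293T UAS-bla cells carrying GAL4-human TRβ LBD were exposed 18 h, 37C/5% CO2.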

Assay [14] is described as follows: TOX21_TRB_BLA_Antagonist_Followup_viability: Viability Assessment in the Tox21 Thyroid Hormone Receptor beta Antagonism Beta-lactamase (BLA) Follow-Up Assay (AID 2283961). The procedure, abridged: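 Viability read as CellTiter-Glo ATP luminescence (loss of signal = cytotoxicity) in the same plates as the TRβ-bla readout. TRβ-LBD/GAL4 UAS-bla HEK293T cells were exposed to compounds, 11 concentrations in triplicate, for 18 h at 37C/5% CO2.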

For assay [15], the target named is THRB (gene 7068) (UniProt P10828). The experiment in a line: TOX21_TRB_COA_Antagonist_Followup_ratio: Tox21 Thyroid Hormone Receptor beta Antagonism through Coactivator Recruitment Follow-Up Assay, Ratio (AID 2283967). The procedure, abridged: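 GST-TRb LBD 5.0 nM + 0.10% BSA, compound added; fluorescein-SRC-2 peptide 200 nM, Tb-anti-GST Ab 2 nM. TR-FRET, ex 340 / em 520:495 ratio. Norm: DMSO 0%, T3 100%.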
Sequence of THRB (gene 7068) (P10828 whole entry, looked up, the tested form may be a part): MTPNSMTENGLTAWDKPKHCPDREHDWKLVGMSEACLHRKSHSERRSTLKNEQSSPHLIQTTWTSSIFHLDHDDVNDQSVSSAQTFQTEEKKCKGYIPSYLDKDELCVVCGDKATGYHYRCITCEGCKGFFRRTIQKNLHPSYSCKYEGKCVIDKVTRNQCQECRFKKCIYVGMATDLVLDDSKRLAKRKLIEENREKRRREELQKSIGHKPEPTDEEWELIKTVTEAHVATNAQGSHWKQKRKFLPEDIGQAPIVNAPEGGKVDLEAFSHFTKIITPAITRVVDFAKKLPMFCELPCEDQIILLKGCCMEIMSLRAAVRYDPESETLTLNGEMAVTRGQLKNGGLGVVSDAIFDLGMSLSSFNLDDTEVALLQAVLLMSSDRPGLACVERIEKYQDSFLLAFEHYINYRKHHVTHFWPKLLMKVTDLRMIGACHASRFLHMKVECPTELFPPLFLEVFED

Assay [16] deals with Retinoic acid receptor RXR-alpha (Homo sapiens) (UniProt P19793). The experiment in a line: TOX21_TR_RXR_BLA_Antagonist_Followup_ratio: Tox21 Thyroid Hormone Receptor beta Retinoid X Receptor alpha (RXRa) Antagonism Beta-lactamase (BLA) Follow-Up Assay, Ratio (AID 2283972). The procedure, abridged:
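Beta-lactamase reporter readout as cleaved/uncleaved substrate ratio (460:530 nm) after 2 h substrate loading at room temperature. GAL4-RXRa bla HEK293T cells were exposed 16 h at 37C to 11-point compound series; loss of signal scored against DMSO baseline.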

A short description of assay [17]: TOX21_TR_RXR_BLA_Antagonist_Followup_viability: Viability Assessment in the Tox21 Thyroid Hormone Receptor beta Retinoid X Receptor alpha (RXRa) Antagonism Beta-lactamase (BLA) Follow-Up Assay (AID 2283979). The procedure, abridged:
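RXRa-bla HEK293T cells (2,500/well, phenol red-free DMEM, 2% charcoal-stripped FBS) were attached 5 h, then exposed to compounds at 11 concentrations in triplicate for 16 h at 37C. Viability measured by CellTiter-Glo ATP luminescence, bidirectional fitting versus DMSO.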

Sequence of Retinoic acid receptor RXR-alpha (Homo sapiens) (P19793 whole entry, looked up, the tested form may be a part): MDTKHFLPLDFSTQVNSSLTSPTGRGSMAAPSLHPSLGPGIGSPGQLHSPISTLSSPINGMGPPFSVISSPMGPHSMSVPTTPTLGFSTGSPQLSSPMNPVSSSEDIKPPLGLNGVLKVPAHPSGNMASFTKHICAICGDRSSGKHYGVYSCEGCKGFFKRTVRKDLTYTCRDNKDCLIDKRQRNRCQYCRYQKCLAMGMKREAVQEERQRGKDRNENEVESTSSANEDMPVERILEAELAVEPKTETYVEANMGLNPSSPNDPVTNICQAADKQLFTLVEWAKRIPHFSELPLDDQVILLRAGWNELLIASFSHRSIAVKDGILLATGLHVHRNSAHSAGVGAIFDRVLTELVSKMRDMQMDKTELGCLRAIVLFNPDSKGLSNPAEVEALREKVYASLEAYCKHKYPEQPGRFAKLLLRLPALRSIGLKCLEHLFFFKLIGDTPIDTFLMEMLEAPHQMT

Regarding `C=CCc1cc(OC)c2c(c1)OCO2`, the outcome in assay [1], in [2], in [3], in assay [4] and in assay [5] was inactive.

For `O=C1c2ccccc2C(=O)c2ccccc21`, the compound was classed as inactive in assay [1], in assay [2], in assay [3], in assay [6], in assay [7] and in assay [5].

As to `COc1cc(CC(C)N)c(OC)cc1Br` (stereo not drawn), the result in assay [1], in [2], in assay [3], in assay [6], in assay [8] and in assay [5] was inactive.

On to `COC1=CC(=O)O[C@@H](CCc2ccccc2)C1`, for which the compound was classed as inactive in assay [1], in assay [2], in assay [3], in assay [6], in [8] and in [7]. Further, the result in assay [5] was inactive.

In the case of `COc1cccc(C(=O)CCN[C@@H](C)[C@H](O)c2ccccc2)c1`, the compound was called inactive in assay [1], in assay [2], in assay [3], in [6], in assay [8] and in assay [7]. In addition, in assay [5], the outcome was inactive.

On to `II`, for which the outcome in assay [1], in assay [2], in [3], in assay [6], in [8] and in assay [5] was inactive. Besides, the result in assay [9] and in [10] was inactive.

Regarding `CC(=O)OCC(=O)[C@H]1CC[C@H]2[C@@H]3CC[C@H]4C[C@H](O)CC[C@]4(C)[C@H]3C(=O)C[C@]12C`, the result in [1], in assay [2], in assay [3], in assay [6], in [8] and in [7] was inactive. Besides, the result in assay [5] was inactive.

As to `CC(C)CCON=O`, the outcome in assay [1], in assay [2], in assay [3], in assay [4], in [7] and in [5] was inactive.

For `CN1C[C@H](CNC(=O)OCc2ccccc2)C[C@@H]2c3cccc4c3c(cn4C)C[C@H]21`, the result in assay [1], in assay [2], in assay [3] and in [7] was inactive. Moreover, in assay [6], the AC50 is 38.7 µM (active).

Consider `ClCC(Br)CBr` (stereo not drawn), for which the compound was called inactive in assay [1], in assay [2], in [3], in assay [6] and in assay [7].

Regarding `CCN(CC)CCO[C@H]1CC[C@@]2(C)C(=CC[C@@H]3[C@@H]2CC[C@]2(C)C(=O)CC[C@@H]32)C1`, the outcome in assay [1], in assay [2], in assay [3], in [4], in assay [7] and in [5] was inactive. For the same compound, the outcome in [11], in [12], in [13], in assay [14], in assay [15] and in assay [16] was inactive. Besides, in assay [17], the result was inactive.

Take `CCBr`: the result in [1], in [2], in assay [3], in assay [4], in assay [7] and in assay [5] was inactive.

With `N#CC(C#N)=C(C#N)C#N`, the outcome in [1], in [2], in assay [3], in [4] and in assay [7] was inactive.

In the case of `CC(C)(C)NCC(O)c1cc(Cl)c(N)c(Cl)c1` (stereo not drawn), the result in [1], in assay [2], in assay [3], in [4] and in [5] was inactive.

Consider `CNC(=O)Oc1cc(C)cc(C(C)C)c1`, for which the result in assay [1], in [2], in [4], in assay [6], in assay [8] and in [7] was inactive. Also, the result in assay [5] was inactive.

One may read the AC50 as the concentration at which the activity in the assay is half-maximal.
